Assay results published in PubChem BioAssay AID463193 (University of Pittsburgh Molecular Library Screening Center, 2010).
Screen size: about 190,000 compounds; about 1,900 (1%) were called active.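 How the source made its calls: active means percentage of spot-positive cells more than 3 SD above its plate mean, without a fluorescence outlier flag or 80% toxicity; inconclusive means no clear call, values can overlap the other calls; inactive means the rest.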 Many of the other results were omitted from the sample, so actives are more common in it than they were.

Assay: GFP-LC3 puncta formation changes – imaging, high-content, MEF GFP-LC3, primary screen (AID 463193);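 on % cells with GFP-LC3 spots: spot-positive cell cutoff set from DMSO-treated cells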;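 on toxicity: cell loss after 18 h compound exposure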
Conditions: autophagy, at 10 µM; % cells with GFP-LC3 spots: stronger effect = higher value; toxicity: measured here: cell loss, nuclei count

Row | SMILES | % cells with GFP-LC3 spots | toxicity
1 | O=C1Nc2ccccc2C12Nc1ccccc1S2 (centres undefined) | 6.3% (inactive) | -0.645%
2 | COc1ccc(C(=O)NNc2cc(C)nc(NNC(=O)c3ccc(OC)cc3)n2)cc1 | 0% (inactive) | -3.42%
3 | CCCOC(=O)c1[nH]c2c(c1C)C(=O)CC(c1cccs1)C2 (centres undefined) | 19% (active) | 63%
4 | CSc1nc2ccccc2c(=O)n1Cc1ccc(F)cc1 | 35.2% (active) | 0.835%
5 | COc1ccc(OC)c(N=Cc2c(O)[nH]c3ccccc23)c1 | 30.3% (active) | 10.8%
6 | CCCCn1c(N)c(N2CCOCC2)c(=O)n(CC(=O)NCCc2ccccc2)c1=O | 1.7% (inactive) | 10.6%
7 | Cc1cc(C)c2c(n1)nn1c(N3CCN(c4cccc(Cl)c4)CC3)cc(C)nc21 | 11.4% (active) | 3.85%
8 | Cc1cc(C(=O)N/N=C/c2cc([N+](=O)[O-])cc(C)c2O)n[nH]1 | 6.01% (inactive) | 8.83%
9 | CCN(CC(=O)NCCc1ccccc1)S(=O)(=O)c1ccccc1 | 12% (inactive) | 29.2%
10 | CSc1ccc(CCNC(=O)C2CCN(c3nnc(-n4cccc4)s3)CC2)cc1 | 4.67% (inactive) | 3.56%
11 | Cc1cc(C)n(-c2cc(Oc3ccccc3)ncn2)n1 | 4.54% (inactive) | -5.5%
12 | CC(=O)/C(=N\Nc1ccc(Cl)cc1Cl)Sc1cccc2cccnc12 | 80.1% (active) | -7.61%
13 | COC(=O)NNC1=CC(=O)CC(C)(C)C1 | 0.796% (inactive) | -6.02%
14 | CC(=O)N/C(=C/c1ccc(Cl)cc1)C(=O)NCCc1c[nH]c2ccccc12 | 1.94% (inactive) | -16.7%
15 | Cc1ccc(NC(=O)NC2CCCCC2)cc1S(=O)(=O)N1CCOCC1 | 9.14% (inactive) | -3.67%
16 | COc1ccc(NC(=O)Cn2c(=O)n(Cc3ccco3)c(=O)c3ccccc32)cc1 | 3.23% (inactive) | -0.177%
17 | COc1ccc(CC(=O)Nc2ccc(C(=O)NC(C)(C)C)cc2)cc1 | 6.06% (inactive) | -0.0115%
18 | CNc1nc2c(C)cccn2c(=O)c1C=Nc1ccc(OC)cc1 | 16.2% (inactive) | 19.6%
19 | O=C(Nc1nc2ccc([N+](=O)[O-])cc2s1)c1ccc(S(=O)(=O)N2CCCc3ccccc32)cc1 | 16.8% (inactive) | 25.4%
20 | COc1cccc2c(O)cc(=O)n(C)c12 | 6.52% (inactive) | 15.8%
21 | CCOc1ncccc1C(=O)N(C)CC(=O)Nc1ccc(F)cc1 | 5.93% (inactive) | -12.3%
22 | CCN(CC)S(=O)(=O)c1cc([N+](=O)[O-])ccc1N=Nc1c(O)n(C)c2ccccc12 | 39.2% (active) | 2.86%
23 | C=CCn1c(CCNC(=O)c2ccccc2F)nnc1SCC(=O)Nc1ccc(OC)cc1 | 1.65% (inactive) | 10.4%
24 | COc1ccc(C(CC(=O)Nc2ccc(C)cc2)NC(=O)C(F)(F)F)cc1 (centres undefined) | 6.89% (inactive) | -5.77%

Row | SMILES | % cells with GFP-LC3 spots | toxicity
25 | C/C(=N/O)c1ccc(N2C(=O)C3C4C=CC(C3C2=O)C2C3C(=O)N(c5ccc(/C(C)=N/O)cc5)C(=O)C3C42)cc1 (centres undefined) | 11.7% (inactive) | 14.4%
26 | c1cc(-n2cnnn2)ccc1NC1=NCCC1 | 12.1% (active) | -6.55%
27 | COc1cc2c(cc1OC)CC1(CCCCC1)N=C2 | 0.564% (inactive) | -2.01%
28 | Cc1ccc(OCC(=O)Nc2ccc(-c3nc4ncccc4o3)cc2)cc1 | 13.3% (inactive) | -0.528%
29 | CC(C)OC(=O)C(C#N)c1nc2ccccc2nc1N1CCN(Cc2ccccc2)CC1 (centres undefined) | 41.3% (active) | 2.68%
30 | N#C/C(=C(/O)Cc1cccc2ccccc12)c1nc2ccccc2s1 | 0.484% (inactive) | -0.84%
31 | Cc1cccc(N=C2NC(=O)/C(=C/c3cn(C)c4ccccc34)S2)c1 | 2.55% (inactive) | 4.32%
32 | CCC(=O)c1ccc(OCC(O)CN2CCN(c3cccc(C(F)(F)F)c3)CC2)cc1 (centres undefined) | 13.1% (active) | 8.02%
33 | CCOc1ccc(Br)cc1S(=O)(=O)N1CCC(C(=O)O)CC1 | 6.06% (inactive) | 14.1%
34 | CCCC(=O)NC(C)C(c1cccs1)N1CCN(c2ccccc2)CC1 (centres undefined) | 5.17% (active) | 28.7%
35 | CCn1nc(C)c(/C=N/NC(=O)Cc2ccc(Cl)cc2)c1C | 4.23% (inactive) | 8.44%
36 | CC(C)(C)CC(C)(C)NCC(O)COCCOc1ccc(Br)cc1 (centres undefined) | 10.9% (inactive) | 5.37%
37 | COC(=O)[C@@H]1CC[C@H](C)[C@@H](c2ccc(C)cc2)N1C(=O)c1ccc(/C=N/O[C@H](C)c2cn([C@@H]3COC[C@H]3O)nn2)cc1 | 9.78% (inactive) | 5.86%
38 | O=C(c1ccc(F)cc1)n1cc(C(=S)N2CCOCC2)c2ccccc21 | 8.35% (inactive) | -13.5%
39 | CC1CCN(C2=NC(=O)/C(=C/c3cn[nH]c3-c3ccccc3)S2)CC1 | 4.99% (inactive) | 5.05%
40 | COc1ccc(Nc2ncc(F)c(N3CCOCC3)n2)cc1 | 7.22% (inactive) | 8.68%
41 | Cc1cccc(OCCNC(=S)NC(=O)c2cccnc2)c1 | 4.78% (inactive) | 1.96%
42 | Cc1cccc(N(C(=O)Cc2cccs2)C(C(=O)NCc2ccco2)c2ccncc2)c1 (centres undefined) | 0.45% (inactive) | 4.04%
43 | CN(C)S(=O)(=O)c1ccc2oc(SCC(=O)Nc3ccccc3F)nc2c1 | 0.884% (inactive) | -4.66%
44 | Cc1ccccc1CN1C[C@@H]2C[C@@H](c3cn(C)nc3-c3ccccc3)N3CCC[C@@]23C1=O | 0.136% (inactive) | -5.59%
45 | Cc1cccn2c(=O)c(/C=C3\SC(=S)N(CC(C)C)C3=O)c(NCCCOC(C)C)nc12 | 83.5% (active) | 1.08%
46 | C=CCOc1c(Br)cc(/C=N\n2nnnc2N)cc1OC | 6.77% (inactive) | 29%
47 | Cc1c(Br)c([N+](=O)[O-])nn1CC(=O)N1CCN(Cc2ccccc2)CC1 | 3.58% (inactive) | 7.29%
48 | O=C(O)CS/C(=C\c1ccc(F)cc1)c1nc2ccccc2s1 | 5.4% (inactive) | -6.27%

Row | SMILES | % cells with GFP-LC3 spots | toxicity
49 | CCC(C)(C)NC(=O)C(c1ccccn1)N(C(=O)c1csnn1)c1ccccc1 (centres undefined) | 3.17% (inactive) | 14.8%
50 | Cc1cccc(-n2ncc3c(N4CCc5ccccc54)ncnc32)c1 | 1.09% (inactive) | -9.01%
51 | CCCc1nc(NCc2ccc3c(c2)OCO3)c2nnn(Cc3ccccc3Cl)c2n1 | 15.7% (active) | 5%
52 | Cc1ccc(N=Cc2c(O)cc(C)oc2=O)c(C)c1 | 9.61% (inactive) | 4.32%
53 | O=C(N/N=C/c1coc2ccccc2c1=O)c1cc2ccccc2o1 | 23.9% (inactive) | 5.54%
54 | COc1ccc(NC(=O)COC(=O)c2ccncc2)c(OC)c1 | 4.41% (inactive) | 21.4%
55 | O=C(Cc1ccc(Cl)cc1)NCc1nc(-c2ccccc2)no1 | 1.76% (inactive) | 18%
56 | CCc1nc2ccccc2c(C(=O)NCc2ccc(OC)cc2)c1C | 2.64% (inactive) | -18.8%
57 | Cc1ccc(N2CCN(S(=O)(=O)N(C)C)CC2)cc1Cl | 10.8% (inactive) | 7.23%
58 | COc1ccc(C2CC(c3ccc(C)cc3)Nc3nc(N)nn32)cc1 (centres undefined) | 17.9% (inactive) | -20.4%
59 | O=C(Cc1ccccc1)NNS(=O)(=O)c1ccc([N+](=O)[O-])cc1 | 5.31% (inactive) | -4.08%
60 | COc1cccc(Cn2cnc3c([N+](=O)[O-])c(C)c(C)cc32)c1 | 6.93% (active) | -2.05%
61 | O=C(NCC(=O)N(CC1CCCO1)C(C(=O)NC1CCCCC1)c1ccccc1)c1ccco1 (centres undefined) | 0.515% (inactive) | -9.95%
62 | c1ccc(C2c3[nH]c4ccccc4c3CCN2Cc2cccn2-c2cccnc2)nc1 (centres undefined) | 1.12% (inactive) | -2.12%
63 | O=C(OCC1O[C@@H](OC(=O)c2cc(O)c(O)c(O)c2)[C@@H](OC(=O)c2cc(O)c(O)c(O)c2)[C@@H](OC(=O)c2cc(O)c(O)c(O)c2)[C@@H]1OC(=O)c1cc(O)c(O)c(O)c1)c1cc(O)c(O)c(O)c1 (some centres undefined) | 0.427% (inactive) | -40.5%
64 | O=C(CCn1c(=O)[nH]c2ccccc2c1=O)NCCCN1CCN(c2cccc(Cl)c2)CC1 | 7.4% (inactive) | 9.47%
65 | CC1(C)CCCC2=C1CC1C(=O)N(c3ccccc3)C(=O)C1C2 (centres undefined) | 3.25% (inactive) | 1.28%
66 | CCNC(=O)COC(=O)/C=C/c1c(C)nn(Cc2cccc(OC)c2)c1Cl | 10.7% (inactive) | 15.5%
67 | COc1cc(N=Cc2c(O)[nH]c3ccccc23)cc(OC)c1OC | 1.9% (inactive) | 14.8%
68 | COc1cccc(NC(=O)C(C)Oc2ccccc2)c1 (centres undefined) | 5.6% (inactive) | 4.79%
69 | CCCCc1ccc(NC(=S)N2CCCC(CO)C2)cc1 (centres undefined) | 11.5% (inactive) | 11.5%
70 | COc1ccc(OC)c(S(=O)(=O)NCCC(C)C)c1 | 7.62% (inactive) | 7.42%
71 | COc1ccc2c(c1)CCc1c(C(=O)N3CCc4ccccc4C3)noc1-2 | 1.3% (inactive) | 5.85%
72 | COc1ccc(C(=O)Nc2ccc(NC(=O)C(C)C)nc2)cc1 | 4.13% (inactive) | -1.69%
